Measured values taken from the antibiotic and cytotoxicity screens of Wong et al. (2023).
In all, about 39,000 compounds went through this assay and about 3,300 (8.5%) were called active. Only a selection was taken, and actives are over-represented in it overall.

The compounds below were run on HepG2 (assay: cytotoxicity call (relative viability < 0.9)). Settings: 10 µM.

Row | Compound | cytotoxicity call
1 | Cc1noc(C)c1S(=O)(=O)Nc1ccc2c(c1)CC(=O)N([C@H](C)CO)C[C@@H](C)[C@H](CN(C)S(=O)(=O)c1ccccc1)O2 | inactive
2 | CS(=O)(=O)CS(=O)(=O)C1=C(N2CCOCC2)C2CCN1CC2 | inactive
3 | C[C@H](CO)N1C[C@H](C)[C@@H](CN(C)C(=O)NC2CCCCC2)Oc2ccc(NS(C)(=O)=O)cc2CC1=O | inactive
4 | C[C@@H]1CCCCO[C@H](CN(C)C(=O)CCC(F)(F)F)[C@H](C)CN([C@@H](C)CO)C(=O)c2cc(NC(=O)CCCCCC(=O)Nc3ccccc3N)ccc2O1 | inactive
5 | COc1ccc(S(=O)(=O)Nc2ccc3c(c2)C(=O)N([C@H](C)CO)C[C@@H](C)[C@@H](CN(C)C(=O)CCC(F)(F)F)OCCCC[C@@H](C)O3)cc1 | inactive
6 | C[C@@H]1CN([C@@H](C)CO)C(=O)c2cc(NC(=O)Cc3ccccc3)ccc2O[C@H]1CN(C)Cc1ccc(C(=O)Nc2ccccc2N)cc1 | inactive
7 | C=C(CO)C(=O)O[C@@H]1[C@H]2C(=C)C(=O)O[C@@H]2[C@H]2O[C@]2(C)CC/C=C(/C(=O)OC)[C@H]1OC(C)=O | active
8 | C[C@@H]1CCCCO[C@@H](CN(C)Cc2ccccc2)[C@@H](C)CN([C@H](C)CO)C(=O)c2cc(NC(=O)Nc3ccc(C(F)(F)F)cc3)ccc2O1 | active
9 | Cc1ccc(S(=O)(=O)N(C)C[C@@H]2Oc3ccc(NS(=O)(=O)c4ccc(F)cc4)cc3CC(=O)N([C@H](C)CO)C[C@H]2C)cc1 | inactive
10 | COc1cccc(S(=O)(=O)N2C[C@H](O)COC[C@@H]3O[C@H](CC(=O)N4CCN(C)CC4)CC[C@H]32)c1 | inactive
11 | C[C@H](CO)N1C[C@H](C)[C@H](CN(C)Cc2ccc3c(c2)OCO3)Oc2c(NS(=O)(=O)c3cn(C)cn3)cccc2C1=O | inactive
12 | O.OCC1OC(OC2C(CO)OC(O)C(O)C2O)C(O)C(O)C1O (stereo not given) | active
13 | COc1ccc(NC(=O)Nc2ccc3c(c2)C(=O)N([C@H](C)CO)C[C@H](C)[C@H](CN(C)Cc2ccncc2)OCCCC[C@H](C)O3)cc1 | inactive
14 | Cc1noc(C)c1NC(=O)N(C)C[C@H]1Oc2ncc(C#CCC(C)C)cc2C(=O)N([C@@H](C)CO)C[C@@H]1C | inactive
15 | C[C@@H]1CN([C@@H](C)CO)C(=O)Cc2cc(NC(=O)Cn3cnnn3)ccc2O[C@@H]1CN(C)C(=O)Nc1ccc(F)cc1 | inactive
16 | CN(C)CC(=O)N[C@H]1C=C[C@@H](CC(=O)NCCN2CCCCC2)O[C@@H]1CO | active
17 | CCNC(=O)C[C@H]1C=C[C@@H](NC(=O)C2CCOCC2)[C@@H](CO)O1 | inactive
18 | Cc1noc(C)c1NC(=O)Nc1ccc2c(c1)C(=O)N([C@H](C)CO)C[C@@H](C)[C@H](CN(C)C(=O)Nc1ccccc1)OCCCC[C@@H](C)O2 | inactive

Row | Compound | cytotoxicity call
19 | O=C(CCCCCNC(=O)OCCCCO[C@@H]1C[C@H](C2CCCCC2)C=C(C(=O)N2CCOCC2)O1)NO | inactive
20 | CCS(=O)(=O)NCC[C@@H]1CC[C@@H](NC(=O)C2CC2)[C@@H](CO)O1 | inactive
21 | C[C@H](CO)N1C[C@H](C)[C@@H](CN(C)CC2CCCCC2)Oc2ccc(NC(=O)Nc3ccccc3)cc2C1=O | inactive
22 | O=C(C[C@H]1CC[C@@H]2[C@H](COC[C@H](O)CN2S(=O)(=O)c2ccc(F)cc2)O1)N[C@H]1CCN(Cc2ccccc2)C1 | inactive
23 | COC(=O)CCC(C)C1CCC2C3CCC4CC(O)CCC4(C)C3CC(O)C12C (stereo not given) | inactive
24 | CC(C)(O)C1CCC(C)(C2C(O)CC3(C)C4CC(OC5OC(CO)C(O)C(O)C5O)C5C(C)(C)C(OC6OCC(O)C(O)C6O)CCC56CC46CCC23C)O1 (stereo not given) | inactive
25 | CS(=O)(=O)N1CCN(Cc2cc3nc(-c4cccc5n[nH]cc45)nc(N4CCOCC4)c3s2)CC1 | active
26 | C[C@@H]1CN([C@H](C)CO)S(=O)(=O)c2ccc(-c3cccc(F)c3)cc2O[C@@H]1CN(C)S(C)(=O)=O | inactive
27 | Cc1ccc(S(=O)(=O)Nc2ccc3c(c2)C(=O)N([C@H](C)CO)C[C@@H](C)[C@@H](CN(C)C(=O)Cc2ccccc2)OCCCC[C@H](C)O3)cc1 | inactive
28 | CN1CCN(C)[C@@H](CO)C1 | inactive
29 | COc1ccc(NC(=O)N(C)C[C@@H]2OCCCC[C@@H](C)Oc3ccc(NS(=O)(=O)c4ccc(C)cc4)cc3C(=O)N([C@@H](C)CO)C[C@@H]2C)cc1 | inactive
30 | COc1ccc(NC(=O)Nc2ccc3c(c2)C(=O)N([C@@H](C)CO)C[C@H](C)[C@@H](CN(C)Cc2ccncc2)OCCCC[C@@H](C)O3)cc1 | active
31 | COC1=C2C[C@@H](C)C[C@H](OC)[C@H](O)[C@@H](C)/C=C(\C)[C@H](OC(N)=O)[C@@H](OC)/C=C/C=C(\C)C(=O)NC(=CC1=O)C2=O | active
32 | COc1ccc(C#Cc2ccc3c(c2)[C@]2(C(=O)N3)[C@H](c3ccc(O)cc3)N3[C@H](c4ccccc4)[C@H](c4ccccc4)OC(=O)[C@H]3[C@@H]2C(=O)N2CCN(c3ncccn3)CC2)cc1 | inactive
33 | C#Cc1ccc([C@@H]2C=C(C(=O)N3CCN(Cc4ccc5c(c4)OCO5)CC3)O[C@H](OCC)[C@H]2CCCO)cc1 | inactive
34 | C[C@H]1CN([C@@H](C)CO)C(=O)c2cc(NC(=O)CCN3CCOCC3)ccc2O[C@@H]1CN(C)C(=O)Nc1ccc2c(c1)OCO2 | inactive
35 | C[C@@H]1CN([C@@H](C)CO)C(=O)c2cc(NC(=O)Nc3cccc4ccccc34)ccc2O[C@H]1CN(C)CC1CCCCC1 | inactive
36 | Cc1noc(C)c1NC(=O)N(C)C[C@@H]1OCCCC[C@H](C)Oc2ccc(NC(=O)Nc3ccc4c(c3)OCO4)cc2C(=O)N([C@H](C)CO)C[C@@H]1C | inactive
